# Source: PubChem BioAssay (EPA / NIEHS)
# Records with an inconclusive call do not appear. Active and inactive are the calls of the source. The calls were made as follows, unless noted: active = hit-call score of the fitted dose curve at least 0.9, where 1 is the maximum; inconclusive = response in the unintended direction; inactive = score below 0.9.
# Columns and labels:
# [1] = read-out: Cellular tumor antigen p53 (Homo sapiens) (UniProt P04637); assay: LTEA_HepaRG_TP53: Life Technologies and Expression Analysis (LTEA) Assay for Tumor Protein P53 (TP53) using HepaRG (AID 2283537; active = hit-call score of the fitted dose curve at least 0.9, where 1 is the maximum; inactive = score below 0.9); details: mRNA level, 48 h; actives raise or lower the signal
# Procedure, shortened: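 TP53 transcript measured by qRT-PCR, normalized to three housekeeping genes, after 48 h treatment of human HepaRG cultures with chemicals from 100 uM downward in half-log steps (0.5% DMSO vehicle, serum-free induction medium). Up- or down-regulation fitted against DMSO.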
# [2] = read-out: UDP glucuronosyltransferase (UGT1A1), UGT1A1 (gene 54658); assay: LTEA_HepaRG_UGT1A1: Life Technologies and Expression Analysis (LTEA) Assay for UDP glucuronosyltransferase (UGT1A1) using HepaRG (AID 2283538; active = hit-call score of the fitted dose curve at least 0.9, where 1 is the maximum; inactive = score below 0.9); details: mRNA level, 48 h; actives raise or lower the signal
# Procedure, shortened: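 Readout is UGT1A1 transcript level by qRT-PCR, normalized to three housekeeping genes, after 48 h chemical treatment of HepaRG cells. Concentrations ran from 100 uM down in half-log steps with 0.5% DMSO, and gain or loss relative to DMSO was fitted.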
# [3] = read-out: UDP glucuronosyltransferase (UGT1A6), UGT1A6 (gene 54578); assay: LTEA_HepaRG_UGT1A6: Life Technologies and Expression Analysis (LTEA) Assay for UDP glucuronosyltransferase (UGT1A6) using HepaRG (AID 2283539; active = hit-call score of the fitted dose curve at least 0.9, where 1 is the maximum; inactive = score below 0.9); details: mRNA level, 48 h; actives raise or lower the signal
# Procedure, shortened: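 Expression was quantified by TaqMan qRT-PCR on Fluidigm arrays with ACTB/GAPDH/POLR2A normalization and bidirectional fitting against 0.5% DMSO. HepaRG cells (~100,000/well) were treated in duplicate for 48 h at eight half-log concentrations up to 100 uM in serum-free induction medium.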
# [4] = read-out: X-box binding protein 1 (XBP1), XBP1 (gene 7494); assay: LTEA_HepaRG_XBP1: Life Technologies and Expression Analysis (LTEA) Assay for X-box binding protein 1 (XBP1) using HepaRG (AID 2283540; active = hit-call score of the fitted dose curve at least 0.9, where 1 is the maximum; inactive = score below 0.9); details: mRNA level, 48 h; actives raise or lower the signal
# Procedure, shortened: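 XBP1 transcript by qRT-PCR (housekeeping-normalized: ACTB, GAPDH, POLR2A) after 48 h chemical treatment of HepaRG cells, 8-point half-log series topping at 100 uM, vehicle 0.5% DMSO. Gain and loss of signal fitted relative to DMSO.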
# [5] = LTEA_HepaRG_LDH_cytotoxicity: Cytotoxicity Assessment in the Life Technologies and Expression Analysis (LTEA) Assay (AID 2283563)
# Procedure, shortened: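 LDH release into culture medium read after 48 h chemical treatment of HepaRG cells. Duplicate wells, eight-point half-log series topping at 100 uM, 0.5% DMSO vehicle and baseline.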
# [6] = ATG_XTT_Cytotoxicity: Cytotoxicity Assessment in the Attagene TRANS-FACTORIAL HepG2 Assay (AID 2283584)
# Procedure, shortened: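 Viability endpoint from XTT after 24 h chemical exposure of reporter-transfected human HepG2 liver cells; signal loss fitted relative to DMSO negative control.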
# [7] = TOX21_p53_BLA_p2_viability: Viability Assessment in the Tox21 HCT-116 p53 Agonism Beta-lactamase Assay, Phase 2 (AID 2283591);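 also: compound exposure lasted 16 h at 37 °C; actives lower the ATP signal meaning cytotoxicity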
# Procedure, shortened: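 HCT-116 p53-bla cells (4000/well) rested 5 h at 37C, then received compounds in DMSO (217-fold dilution) for 16 h at 37C, 5% CO2. After the CCF4 read, CellTiter-Glo was added; ATP luminescence was read after 30 min at room temperature.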
# [8] = target: Cellular tumor antigen p53 (Homo sapiens) (UniProt P04637); assay: TOX21_p53_BLA_p2_ratio: Tox21 HCT-116 p53 Agonism Beta-lactamase Assay, Ratio, Phase 2 (AID 2283592)
# Procedure, shortened: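 Gain-of-signal p53 agonism was scored from the beta-lactamase FRET ratio (460/530 nm, 405 nm excitation) in HCT116 cells treated 16 h at 37C, 5% CO2, with DMSO serving as negative control and baseline.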
# [9] = TOX21_p53_BLA_p3_viability: Viability Assessment in the Tox21 HCT-116 p53 Agonism Beta-lactamase Assay, Phase 3 (AID 2283593);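 also: cells exposed to compound for 16 h before reading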
# Procedure, shortened: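 HCT-116 cells (4000/well) rested 5 h at 37C, then got DMSO compounds by pin tool (217-fold dilution) for 16 h at 37C, 5% CO2. After the bla read, CellTiter-Glo was added and luminescence read at 30 min, room temperature.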
# [10] = TOX21_p53_BLA_p4_viability: Viability Assessment in the Tox21 HCT-116 p53 Agonism Beta-lactamase Assay, Phase 4 (AID 2283597);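 also: hits lower the luminescence signal meaning cytotoxicity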
# Procedure, shortened: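 Following a 16 h exposure at 37C, the treated HCT116 wells were first read for the FRET ratio. They were then lysed with CellTiter-Glo, and ATP luminescence was recorded after 30 min at room temperature.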
# [11] = target: Cellular tumor antigen p53 (Homo sapiens) (UniProt P04637); assay: TOX21_p53_BLA_p5_ratio: Tox21 HCT-116 p53 Agonism Beta-lactamase Assay, Ratio, Phase 5 (AID 2283599)
# Procedure, shortened: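 HCT-116 cells carrying a p53-inducible beta-lactamase reporter were seeded at 4000 cells/well and dosed after 5 h with compound in DMSO (217-fold dilution). After 16 h at 37C, CCF4-AM substrate was added for 2 h, and the 460/530 nm emission ratio was scored as gain-of-signal versus DMSO.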
# [12] = TOX21_p53_BLA_p5_viability: Viability Assessment in the Tox21 HCT-116 p53 Agonism Beta-lactamase Assay, Phase 5 (AID 2283600)
# Procedure, shortened: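 After the 460/530 nm beta-lactamase measurement, the wells received an ATP-detection luciferase reagent; signal was read 30 min later at RT. Compound treatment lasted 16 h on cells pre-incubated 5 h post-seeding.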
# [13] = target: Cellular tumor antigen p53 (Homo sapiens) (UniProt P04637); assay: TOX21_p53_BLA_p4_ratio: Tox21 HCT-116 p53 Agonism Beta-lactamase Assay, Ratio, Phase 4 (AID 2283601)
# Procedure, shortened: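 HCT116 cells carrying an inducible beta-lactamase reporter were plated at 4000 cells/well, rested 5 h, then exposed to compounds in DMSO (217-fold dilution) for 16 h at 37C. CCF4-AM substrate was loaded 2 h at room temperature; 460/530 nm emission ratio scored gain-of-signal versus DMSO.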
# [14] = Tanguay_ZF_120hpf_YSE_legacy: (Legacy) Oregon State University Tanguay Lab 120 Hour Post-fertilization zebrafish Assay for Yolk Sac Edema (AID 2283634);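 as to AC50: actives raise the incidence of yolk sac edema above the DMSO baseline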
# Procedure, shortened: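 Presence or absence of yolk sac edema was recorded at 120 hpf in surviving larvae. These were wild-type Tropical 5D embryos, chorion removed at 4 hpf, held in static exposure at 28C from 6 hpf with 0.64% DMSO vehicle.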
# [15] = Tanguay_ZF_120hpf_AXIS_legacy: (Legacy) Oregon State University Tanguay Lab 120 Hour Post-fertilization zebrafish Assay for Body Axis Malformation (AID 2283635);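 as to AC50: potency for an increased fraction of larvae scored with body axis malformation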
# Procedure, shortened: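 Binary scoring of axis defects at 120 hpf under brightfield, fitted positive versus DMSO. Tropical 5D embryos, chorion removed by pronase at 4 hpf, were singly exposed in sealed, dark plates at 28C from 6 hpf; DMSO 0.64% final.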
# [16] = Tanguay_ZF_120hpf_EYE_legacy: (Legacy) Oregon State University Tanguay Lab 120 Hour Post-fertilization zebrafish Assay for Eye Malformation (AID 2283636);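 also: binary presence or absence of eye malformation scored by brightfield in 120 hpf larvae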
# Procedure, shortened: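 Dechorionated wild-type Tropical 5D zebrafish embryos were exposed statically from 6 hpf, one per well, to 120 hpf at 28C in sealed, foil-covered plates with 0.64% DMSO. Eye malformation was scored present/absent by brightfield microscopy against DMSO controls.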
# [17] = Tanguay_ZF_120hpf_SNOU_legacy: (Legacy) Oregon State University Tanguay Lab 120 Hour Post-fertilization zebrafish Assay for Snout Malformation (AID 2283637)
# Procedure, shortened: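 Tropical 5D wild-type zebrafish embryos, dechorionated with pronase at 4 hpf, were exposed singly from 6 hpf to 120 hpf statically at 28C in 0.64% DMSO. Snout malformation was scored present/absent by brightfield microscopy, fitted against DMSO.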
# [18] = Tanguay_ZF_120hpf_JAW_legacy: (Legacy) Oregon State University Tanguay Lab 120 Hour Post-fertilization zebrafish Assay for Jaw Malformation (AID 2283638);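 as to AC50: active means more embryos with jaw malformation than DMSO controls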
# Procedure, shortened: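 Binary jaw-malformation call at 120 hpf by brightfield microscopy. Embryos (Tropical 5D strain, chorion removed at 4 hpf) were dosed statically at 6 hpf, one per well, at 28C with 0.64% DMSO. Embryos that died were not scored.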
# [19] = Tanguay_ZF_120hpf_MORT_legacy: (Legacy) Oregon State University Tanguay Lab 120 Hour Post-fertilization zebrafish Assay for Mortality (AID 2283633)
# Procedure, shortened: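 Static waterborne exposure from 6 to 120 hpf at 28C of single dechorionated wild-type (5D) embryos per well, 0.64% DMSO final. Death recorded present/absent by brightfield at 24 and 120 hpf.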
# [20] = target: Cellular tumor antigen p53 (Homo sapiens) (UniProt P04637); assay: TOX21_p53_BLA_p3_ratio: Tox21 HCT-116 p53 Agonism Beta-lactamase Assay, Ratio, Phase 3 (AID 2283596)
# Procedure, shortened: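 HCT116 p53-bla cells (4000/well) given compound in DMSO (217-fold dilution) after 5 h, incubated 16 h at 37C. CCF4-AM substrate 2 h at room temperature; 460/530 nm emission ratio, gain fitted against DMSO.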
# Cellular tumor antigen p53 (Homo sapiens), sequence (P04637 whole entry, looked up): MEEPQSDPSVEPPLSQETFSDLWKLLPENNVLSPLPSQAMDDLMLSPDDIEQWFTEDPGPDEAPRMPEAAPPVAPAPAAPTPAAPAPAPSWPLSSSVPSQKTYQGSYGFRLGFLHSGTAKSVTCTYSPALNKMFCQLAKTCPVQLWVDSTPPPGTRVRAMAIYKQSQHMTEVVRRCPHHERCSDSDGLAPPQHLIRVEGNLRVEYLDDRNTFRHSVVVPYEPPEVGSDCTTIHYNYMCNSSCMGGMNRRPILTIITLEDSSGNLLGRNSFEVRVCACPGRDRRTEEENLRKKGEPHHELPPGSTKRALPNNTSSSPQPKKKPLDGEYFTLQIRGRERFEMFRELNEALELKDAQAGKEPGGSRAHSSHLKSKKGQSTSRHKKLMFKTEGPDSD
structure (smiles),measurement,setting,value
COC(=O)c1c(Cl)c(Cl)c(C(=O)OC)c(Cl)c1Cl,outcome,[1],inactive
same,outcome,[2],inactive
same,outcome,[3],inactive
same,outcome,[4],inactive
same,outcome,[5],inactive
same,outcome,[6],inactive
same,outcome,[7],inactive
same,outcome,[8],inactive
same,outcome,[9],inactive
same,outcome,[10],inactive
same,outcome,[11],inactive
same,outcome,[12],inactive
same,outcome,[13],inactive
same,outcome,[14],inactive
same,outcome,[15],inactive
same,outcome,[16],inactive
same,outcome,[17],inactive
same,outcome,[18],inactive
Cn1c(=O)c2c(ncn2C)n(C)c1=O,outcome,[1],inactive
same,outcome,[2],inactive
same,outcome,[3],inactive
same,outcome,[4],inactive
same,outcome,[5],inactive
same,outcome,[6],inactive
same,outcome,[7],inactive
same,outcome,[8],inactive
same,outcome,[9],inactive
same,outcome,[10],inactive
same,outcome,[11],inactive
same,outcome,[12],inactive
same,outcome,[13],inactive
same,outcome,[19],inactive
same,outcome,[15],inactive
same,outcome,[16],inactive
same,outcome,[17],inactive
same,outcome,[18],inactive
O=C1OC(=O)C2C3C=CC(C3)C12 (stereo unspecified),outcome,[1],inactive
same,outcome,[2],inactive
same,outcome,[3],inactive
same,outcome,[4],inactive
same,outcome,[5],inactive
same,outcome,[6],inactive
same,outcome,[7],inactive
same,outcome,[8],inactive
same,outcome,[9],inactive
same,outcome,[20],inactive
same,outcome,[10],inactive
same,outcome,[11],inactive
same,outcome,[12],inactive
same,outcome,[13],inactive
same,outcome,[15],inactive
same,outcome,[16],inactive
same,outcome,[18],inactive
CC(C)CCCCCCCOC(=O)CCCCC(=O)OCCCCCCCC(C)C,outcome,[1],inactive
same,outcome,[2],inactive
same,outcome,[3],inactive
same,outcome,[4],inactive
same,outcome,[5],inactive
same,outcome,[6],inactive
same,outcome,[7],inactive
same,outcome,[8],inactive
same,outcome,[9],inactive
same,outcome,[20],inactive
same,outcome,[13],inactive
same,outcome,[19],inactive
same,outcome,[14],inactive
same,outcome,[15],inactive
same,outcome,[16],inactive
same,outcome,[18],inactive
CC(=O)OCCC(C)C,outcome,[1],inactive
same,outcome,[2],inactive
same,outcome,[3],inactive
same,outcome,[4],inactive
same,outcome,[5],inactive
same,outcome,[6],inactive
same,outcome,[7],inactive
same,outcome,[8],inactive
same,outcome,[9],inactive
same,outcome,[10],inactive
same,outcome,[11],inactive
same,outcome,[13],inactive
same,outcome,[19],inactive
same,outcome,[14],inactive
same,outcome,[15],inactive
same,outcome,[16],inactive
same,outcome,[17],inactive
same,outcome,[18],inactive
Nc1nc2ncc(CNc3ccc(C(=O)N[C@@H](CCC(=O)O)C(=O)O)cc3)nc2c(=O)[nH]1,outcome,[1],inactive
same,outcome,[2],inactive
same,outcome,[3],inactive
same,outcome,[4],inactive
same,outcome,[5],inactive
same,outcome,[6],inactive
same,outcome,[7],inactive
same,outcome,[8],inactive
same,outcome,[9],inactive
same,outcome,[10],inactive
same,outcome,[11],inactive
same,outcome,[13],inactive
same,outcome,[19],inactive
same,outcome,[15],inactive
same,outcome,[16],inactive
same,outcome,[18],inactive
Oc1ccc2c(c1)-c1ccccc1C2,outcome,[1],inactive
same,AC50,[2],30.4 µM (active)
same,outcome,[3],inactive
same,outcome,[4],inactive
same,outcome,[5],inactive
same,outcome,[6],inactive
same,outcome,[7],inactive
same,outcome,[8],inactive
same,outcome,[9],inactive
same,outcome,[10],inactive
same,outcome,[11],inactive
same,outcome,[12],inactive
same,AC50,[13],79.7 µM (active)
same,outcome,[19],inactive
same,AC50,[14],37.6 µM (active)
same,AC50,[15],35.5 µM (active)
same,AC50,[16],48 µM (active)
same,AC50,[18],37.7 µM (active)
